In PubChem BioAssay (EPA / NIEHS) one finds AC50 and outcome data, which are given here for five compounds.

Test [1] concerns the target human Caspase 5 (CASP5), CASP5 (gene 838) (UniProt P51878). The test is described as follows: NVS_ENZ_hCASP5: NovaScreen (NVS) Enzymatic Assay for human Caspase 5 (CASP5) (AID 2283137; active = hit-call score of the fitted dose curve at least 0.9, where 1 is the maximum). The essentials: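 Caspase 5 enzyme activity, detected as fluorescence signal loss, is measured in a biochemical format using E. coli-expressed protein. Reading occurs 2 hours post-dosing. Screening runs at 25 uM, with confirmed actives titrated to 50 uM maximum.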

The nature of test [2]: UKN5_HCS_SBAD2_cell_viability: Viability Assessment in the University of Konstanz (UKN) Leist Lab Neurite Outgrowth Assay in human iPSC-derived immature Dorsal Root Ganglia Neurons (UKN5) (AID 2284056). An outline of the steps: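 iPSC-derived immature peripheral neurons (SBAD2) seeded on Matrigel with CHIR99021, SU5402 and DAPT, dosed 1 h later for 24 h. Viability from Hoechst H-33342 and calcein-AM live staining, high-content imaging; bidirectional fit versus DMSO.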

Test [3] can be described thus: UKN5_HCS_SBAD2_neurite_outgrowth: University of Konstanz (UKN) Leist Lab Neurite Outgrowth Assay in human iPSC-derived immature Dorsal Root Ganglia Neurons (UKN5) (AID 2284070). The note with it: actives raise or lower the signal. The essentials:
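Neurite outgrowth is quantified as calcein-AM-labelled neurite area in human iPSC-derived peripheral neurons treated for 24 h, starting 1 h after plating in medium with CHIR99021 (1.5 uM), SU5402 (5 uM) and DAPT (5 uM).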

Test [4] can be described thus: CCTE_Mundy_HCI_Cortical_NOG_NeuronCount: CCTE's Neurite Outgrowth Assay in rat cortical cells for Neuron Count, Mundy Lab (AID 2284236; active = hit-call score of the fitted dose curve at least 0.9, where 1 is the maximum;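 note: neurons counted by imaging betaIII-tubulin and Hoechst stained cortical cells; cells exposed to compound for about 48 hours before fixation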). An outline of the steps: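 Read-out: neuron number by high-content imaging of betaIII-tubulin (Alexa Fluor-488) and Hoechst-labelled rat primary cortical cells.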
Test [5] can be described thus: TOX21_TR_RXR_BLA_Agonist_Followup_viability: Viability Assessment in the Tox21 Thyroid Hormone Receptor beta Retinoid X Receptor alpha (RXRa) Agonism Beta-lactamase (BLA) Follow-Up Assay (AID 2283970; active = hit-call score of the fitted dose curve at least 0.9, where 1 is the maximum). The essentials:
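Luminescent ATP read (CellTiter-Glo) after 16h exposure of RXRa-UAS-bla HEK293T cells at 37C/5% CO2. Activity normalized to DMSO; signal loss scored as reduced viability.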

Test [6] is described as follows: CCTE_Padilla_ZF_144hpf_TERATOSCORE: (Legacy) CCTE's 144 Hour Post-fertilization zebrafish Assay Teratoscore, Padilla Lab (AID 2283679).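 Note: zebrafish embryos with chorions exposed by immersion from 6-8 hpf to 5 dpf with daily renewal; teratogenicity score from eye scoring of death hatching and malformations at 144 hpf; higher score means more developmental defects relative to DMSO baseline.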 The essentials: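 Larvae scored by eye at 144 hpf for death, hatching and malformations after a day in clean Hanks'. Before that, daily-renewed exposure at 80 uM (0.4% DMSO, 26C) from roughly 6-8 hpf through 5 dpf, 4 embryos per chemical.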

Another test addresses THRA (gene 7067) (UniProt P10827). The test can be described thus: TOX21_TRA_COA_Antagonist_Followup_ratio: Tox21 Thyroid Hormone Receptor alpha Antagonism through Coactivator Recruitment Follow-Up Assay, Ratio (AID 2283953; active = hit-call score of the fitted dose curve at least 0.9, where 1 is the maximum). The essentials:
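We measured antagonism of T3-type coactivator recruitment using a TR-FRET ratio (emission 520 and 495 nm) between a Tb-labelled anti-GST antibody on TRα LBD (2.5 nM) and SRC-2 peptide (200 nM). Activity was scaled between DMSO and T3 wells.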

Test [7] can be described thus: TOX21_TRB_BLA_Antagonist_Followup_viability: Viability Assessment in the Tox21 Thyroid Hormone Receptor beta Antagonism Beta-lactamase (BLA) Follow-Up Assay (AID 2283961; active = hit-call score of the fitted dose curve at least 0.9, where 1 is the maximum). An outline of the steps: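 HEK293T cells with GAL4-human TRβ LBD and UAS-bla reporter, 3,000 cells/well in 2% charcoal-stripped FBS medium; 11-point concentrations in triplicate, 18 h at 37C. Viability from ATP by CellTiter-Glo luminescence, 30 min RT, same plates.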

The target of a further test is THRB (gene 7068) (UniProt P10828). The test can be described thus: TOX21_TRB_COA_Antagonist_Followup_ratio: Tox21 Thyroid Hormone Receptor beta Antagonism through Coactivator Recruitment Follow-Up Assay, Ratio (AID 2283967; active = hit-call score of the fitted dose curve at least 0.9, where 1 is the maximum). An outline of the steps: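 GST-TRb LBD 5.0 nM + 0.10% BSA, compound added; fluorescein-SRC-2 peptide 200 nM, Tb-anti-GST Ab 2 nM. TR-FRET, ex 340 / em 520:495 ratio. Norm: DMSO 0%, T3 100%.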
Sequence of THRB (gene 7068) (P10828 whole entry, looked up, the tested form may be a part): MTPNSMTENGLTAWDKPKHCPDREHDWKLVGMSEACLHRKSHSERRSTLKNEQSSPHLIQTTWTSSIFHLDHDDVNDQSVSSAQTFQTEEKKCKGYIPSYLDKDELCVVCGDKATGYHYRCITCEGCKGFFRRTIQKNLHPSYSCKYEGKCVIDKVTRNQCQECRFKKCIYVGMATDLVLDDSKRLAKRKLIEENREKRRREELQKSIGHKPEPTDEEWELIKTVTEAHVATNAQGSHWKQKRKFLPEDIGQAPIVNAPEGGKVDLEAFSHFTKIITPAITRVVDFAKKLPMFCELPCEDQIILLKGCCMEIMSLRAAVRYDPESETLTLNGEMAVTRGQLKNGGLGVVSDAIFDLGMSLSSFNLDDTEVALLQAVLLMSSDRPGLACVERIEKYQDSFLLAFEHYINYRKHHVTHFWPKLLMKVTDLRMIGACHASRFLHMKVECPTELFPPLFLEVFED

The nature of test [8]: TOX21_TR_RXR_BLA_Antagonist_Followup_viability: Viability Assessment in the Tox21 Thyroid Hormone Receptor beta Retinoid X Receptor alpha (RXRa) Antagonism Beta-lactamase (BLA) Follow-Up Assay (AID 2283979; active = hit-call score of the fitted dose curve at least 0.9, where 1 is the maximum). The essentials:
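RXRa-bla HEK293T cells (2,500/well, phenol red-free DMEM, 2% charcoal-stripped FBS) were attached 5 h, then exposed to compounds at 11 concentrations in triplicate for 16 h at 37C. Viability measured by CellTiter-Glo ATP luminescence, bidirectional fitting versus DMSO.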

In test [9] the target is guinea pig Leukotriene D4 Receptor (LTD4), CYSLTR1 (gene 100135514) (UniProt Q2NNR5). The test is described as follows: NVS_GPCR_gLTD4: NovaScreen (NVS) G Protein-Coupled Receptor Assay for guinea pig Leukotriene D4 Receptor (LTD4) (AID 2283248; active = hit-call score of the fitted dose curve at least 0.9, where 1 is the maximum). The essentials: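 Guinea pig lung membrane preparation; bound radioligand measured by filter scintillation after 1 h, loss of signal versus DMSO marking displacement. Compounds tested at 25 uM in duplicate, hits retested to max 50 uM.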
Sequence of guinea pig Leukotriene D4 Receptor (LTD4), CYSLTR1 (gene 100135514) (Q2NNR5 whole entry, looked up): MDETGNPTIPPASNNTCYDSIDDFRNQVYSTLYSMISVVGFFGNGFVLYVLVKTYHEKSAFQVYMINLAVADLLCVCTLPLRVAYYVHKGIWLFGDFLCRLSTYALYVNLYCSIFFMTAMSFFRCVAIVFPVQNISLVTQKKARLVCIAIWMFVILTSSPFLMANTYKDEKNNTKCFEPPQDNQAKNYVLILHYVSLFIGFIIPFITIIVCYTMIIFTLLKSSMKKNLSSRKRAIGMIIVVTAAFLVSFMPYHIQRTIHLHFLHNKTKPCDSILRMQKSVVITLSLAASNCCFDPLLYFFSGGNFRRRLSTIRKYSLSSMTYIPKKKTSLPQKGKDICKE

Test [10] has as its target human Neurokinin, NK2 Receptor, TACR2 (gene 6865) (UniProt P21452). The test is described as follows: NVS_GPCR_hNK2: NovaScreen (NVS) G Protein-Coupled Receptor Assay for human Neurokinin, NK2 Receptor (AID 2283278; active = hit-call score of the fitted dose curve at least 0.9, where 1 is the maximum;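 note: actives reduce bound radioligand signal relative to DMSO baseline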). The essentials: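 CHO-derived membrane protein, radioligand displacement, filter scintillation read at 4 h post-dose. Single-point 25 uM in duplicate, then concentration series for actives; DMSO as negative control.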

In test [11] the target is human Opioid Receptor Mu (Opiate Mu), OPRM1 (gene 4988) (UniProt P35372). The test is described as follows: NVS_GPCR_hOpiate_mu: NovaScreen (NVS) G Protein-Coupled Receptor Assay for human Opioid Receptor Mu (Opiate Mu) (AID 2283290; active = hit-call score of the fitted dose curve at least 0.9, where 1 is the maximum;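 note: hits lower bound tracer signal versus DMSO meaning displacement of the ligand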). The essentials:
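Cell-free radioligand binding to membranes from CHO cells expressing the receptor; bound tracer measured by filter-based scintillation counting 2.5 hours after dosing. Loss of signal versus DMSO baseline reflects displacement; primary screen at 25 uM in duplicate, actives followed up in concentration series.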

Read-out in test [12]: Monokine induced gamma interferon (MIG), CXCL9 (gene 4283)
The test can be described thus: BSK_KF3CT_MIG: BioMAP Diversity Plus: KF3CT Assay for Monokine induced gamma interferon (MIG) Biomarker Activity (AID 2284248). The note with it: primary human keratinocytes with fibroblasts. The essentials:
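Human keratinocyte–foreskin fibroblast co-culture; MIG measured by ELISA 24 h after chemical dosing, fitted upward versus DMSO. Cytotoxicity was assessed in parallel cultures by SRB total-protein staining read at 560 nm.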

Read-out in test [13]: Plasminogen activator inhibitor-1 (PAI1), SERPINE1 (gene 5054)
The test is described as follows: BSK_KF3CT_PAI1: BioMAP Diversity Plus: KF3CT Assay for Plasminogen activator inhibitor-1 (PAI1) Biomarker Activity (AID 2284252). The settings on record: primary human keratinocytes with fibroblasts. An outline of the steps: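 In this co-culture of primary human keratinocytes and foreskin fibroblasts, PAI-1 was measured by ELISA at 24 h and fitted upward from DMSO.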

Read-out in test [14]: Interleukin-8 (IL8), CXCL8 (gene 3576)
The test is described as follows: BSK_KF3CT_IL8: BioMAP Diversity Plus: KF3CT Assay for Interleukin-8 (IL8) Biomarker Activity (AID 2284254). The note with it: primary human keratinocytes with fibroblasts. An outline of the steps: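 Human keratinocyte/foreskin fibroblast co-culture dosed 24 h; IL-8 measured by ELISA relative to DMSO. Parallel cultures stained with SRB for total protein to flag cytotoxicity.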

Read-out in test [15]: Intercellular Adhesion Molecule 1 (ICAM1), ICAM1 (gene 3383)
The test can be described thus: BSK_BE3C_ICAM1: BioMAP Diversity Plus: BE3C Assay for Intercellular Adhesion Molecule 1 (ICAM1) Biomarker Activity (AID 2284278).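 Note: cell-surface ICAM-1 protein level quantified by ELISA.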 The settings on record: primary human bronchial epithelial cells. An outline of the steps: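 hu bronchial epithelial primary cells, 24 h cpd exposure, ICAM-1 ELISA; gain-of-signal fit vs DMSO baseline.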

Read-out in test [16]: Interferon-inducible T-cell alpha chemoattractant (ITAC), CXCL11 (gene 6373)
The test is described as follows: BSK_BE3C_ITAC: BioMAP Diversity Plus: BE3C Assay for Interferon-inducible T-cell alpha chemoattractant (ITAC) Biomarker Activity (AID 2284279). The note with it: primary human bronchial epithelial cells. An outline of the steps: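 Steps: dose human bronchial epithelial cells with chemical; incubate 24 h; measure I-TAC by ELISA; fit endpoint in positive direction against DMSO control. Cytotoxicity was checked in parallel cultures by SRB staining at harvest.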

Read-out in test [17]: Interleukin-8 (IL8), CXCL8 (gene 3576)
The test can be described thus: BSK_BE3C_IL8: BioMAP Diversity Plus: BE3C Assay for Interleukin-8 (IL8) Biomarker Activity (AID 2284280). The note with it: primary human bronchial epithelial cells. An outline of the steps:
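Dose human bronchial epithelial cells with chemical; incubate 24 h; quantify IL-8 by ELISA; fit response upward versus DMSO controls.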

Read-out in test [18]: Epidermal growth factor receptor (EGFR), EGFR (gene 1956)
The test is described as follows: BSK_BE3C_EGFR: BioMAP Diversity Plus: BE3C Assay for Epidermal growth factor receptor (EGFR) Biomarker Activity (AID 2284281). The settings on record: primary human bronchial epithelial cells. An outline of the steps:
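ELISA read-out of EGFR levels on human bronchial epithelial primary cells collected 24 h post-dosing. DMSO served as negative control and baseline for gain-of-signal fitting.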

Structures are written as SMILES. Where “and” joins values, the source holds several entries; their conditions need not be identical. Identical values can stand only once. Records with an inconclusive call do not appear. Calls of active or inactive are those of the source. Rule for the calls, unless noted: active = hit-call score of the fitted dose curve at least 0.9, where 1 is the maximum; inactive = score below 0.9.

Sequence of human Neurokinin, NK2 Receptor, TACR2 (gene 6865) (P21452 whole entry, looked up): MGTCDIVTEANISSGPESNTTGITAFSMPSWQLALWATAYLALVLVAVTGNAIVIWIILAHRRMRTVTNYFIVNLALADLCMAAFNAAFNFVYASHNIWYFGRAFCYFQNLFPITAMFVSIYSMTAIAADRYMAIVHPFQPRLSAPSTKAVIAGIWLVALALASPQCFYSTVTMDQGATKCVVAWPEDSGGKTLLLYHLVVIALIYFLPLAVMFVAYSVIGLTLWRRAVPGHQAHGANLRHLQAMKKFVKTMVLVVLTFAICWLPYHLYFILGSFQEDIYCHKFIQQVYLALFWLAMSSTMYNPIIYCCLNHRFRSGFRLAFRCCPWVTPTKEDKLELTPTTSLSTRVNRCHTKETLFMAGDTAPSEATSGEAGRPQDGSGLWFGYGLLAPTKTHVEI
Sequence of THRA (gene 7067) (P10827 whole entry, looked up, the tested form may be a part): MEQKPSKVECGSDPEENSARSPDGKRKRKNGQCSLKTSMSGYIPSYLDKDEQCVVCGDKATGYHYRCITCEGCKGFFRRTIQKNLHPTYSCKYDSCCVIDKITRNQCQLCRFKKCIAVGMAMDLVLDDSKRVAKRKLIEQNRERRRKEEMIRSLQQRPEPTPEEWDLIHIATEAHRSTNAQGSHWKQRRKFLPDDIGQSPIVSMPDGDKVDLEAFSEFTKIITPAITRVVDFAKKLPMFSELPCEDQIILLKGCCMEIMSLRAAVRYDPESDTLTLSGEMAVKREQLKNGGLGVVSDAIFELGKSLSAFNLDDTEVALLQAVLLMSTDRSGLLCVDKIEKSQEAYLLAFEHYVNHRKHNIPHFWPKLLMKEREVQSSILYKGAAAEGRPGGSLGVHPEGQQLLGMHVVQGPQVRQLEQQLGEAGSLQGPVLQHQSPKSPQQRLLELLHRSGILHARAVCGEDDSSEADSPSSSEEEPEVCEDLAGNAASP
Sequence of human Caspase 5 (CASP5), CASP5 (gene 838) (P51878 whole entry, looked up): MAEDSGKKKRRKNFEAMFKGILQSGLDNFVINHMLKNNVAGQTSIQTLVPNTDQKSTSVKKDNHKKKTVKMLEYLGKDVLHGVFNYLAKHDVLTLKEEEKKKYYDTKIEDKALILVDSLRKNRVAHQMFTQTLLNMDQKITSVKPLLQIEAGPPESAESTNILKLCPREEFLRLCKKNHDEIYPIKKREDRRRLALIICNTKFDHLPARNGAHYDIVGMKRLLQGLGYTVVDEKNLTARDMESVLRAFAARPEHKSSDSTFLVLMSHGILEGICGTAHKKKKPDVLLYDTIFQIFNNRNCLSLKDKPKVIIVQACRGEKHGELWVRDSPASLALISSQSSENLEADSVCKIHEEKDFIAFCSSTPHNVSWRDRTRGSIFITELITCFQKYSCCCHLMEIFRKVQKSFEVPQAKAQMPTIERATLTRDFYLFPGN
Sequence of human Opioid Receptor Mu (Opiate Mu), OPRM1 (gene 4988) (P35372 whole entry, looked up): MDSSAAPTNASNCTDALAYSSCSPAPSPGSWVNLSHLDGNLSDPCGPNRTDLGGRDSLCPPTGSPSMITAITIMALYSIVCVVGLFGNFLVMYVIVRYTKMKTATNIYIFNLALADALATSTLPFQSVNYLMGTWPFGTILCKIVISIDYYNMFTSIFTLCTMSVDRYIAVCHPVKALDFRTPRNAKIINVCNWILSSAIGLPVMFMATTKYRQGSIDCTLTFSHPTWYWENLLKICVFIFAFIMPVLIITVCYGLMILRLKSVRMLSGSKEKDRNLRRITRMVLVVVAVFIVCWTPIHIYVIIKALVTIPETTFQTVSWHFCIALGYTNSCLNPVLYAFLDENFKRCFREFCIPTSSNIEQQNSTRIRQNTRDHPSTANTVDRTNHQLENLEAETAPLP

A word on the AC50: it is the concentration at which the activity in the assay is half-maximal. On to `CC1(C)S[C@@H]2[C@H](NC(=O)[C@H](N)c3ccccc3)C(=O)N2[C@H]1C(=O)O`, for which the AC50 in test [1] was 1.88 µM (active). Also, the compound was classed as inactive in [2], in test [3] and in [4].
`CC(C)CC(=O)O`: the result in [5] was inactive.
On to `CC(C)n1c(/C=C/[C@@H](O)C[C@@H](O)CC(=O)O)c(-c2ccc(F)cc2)c2ccccc21`, for which the AC50 in test [6] is 447 nM (active) and 111 nM (active). Also, the outcome (in the test with THRA (gene 7067); in test [7]; with THRB (gene 7068); in test [8]) was inactive.
`CCCCCCCCCCCCCCCCCC[N+](C)(C)C`: in [9], the compound was called inactive. Also, the AC50 was 4.53 µM (active) in test [10] and 3.4 µM (active) in test [11].
As to `CN(C)Cc1cc(C(C)(C)C)c(O)c(C(C)(C)C)c1`, the outcome in test [12], in [13], in [14], in test [15], in test [16] and in [17] was inactive. Further, in test [18], the outcome was inactive.
